# Data as given in paper PMC5540273 (PLoS ONE, 2017).
# Key:
# Conditions in all cases: concentration: 1 μM, replicates: in singlicate; n = 1
# [1] = tested on: ACVR2B
# [2] = tested on: ACVRL1
# [3] = tested on: T1, ADCK3
# T1 construct: gene CABC1
# [4] = tested on: ADCK4
# [5] = tested on: AKT1
# [6] = tested on: AKT2
# [7] = tested on: AKT3
# [8] = tested on: ALK
# [9] = tested on: T2, AMPK-alpha1
# T2 construct: gene PRKAA1
# [10] = tested on: T3, AMPK-alpha2
# T3 construct: gene PRKAA2
# [11] = tested on: ANKK1
# [12] = tested on: T4, ARK5
# T4 construct: gene NUAK1
# [13] = tested on: T5, ASK1
# T5 construct: gene MAP3K5
# [14] = tested on: T6, ASK2
# T6 construct: gene MAP3K6
# [15] = tested on: AURKA
# [16] = tested on: AURKB
# [17] = tested on: AURKC
# [18] = tested on: AXL
# [19] = tested on: T7, BIKE
# T7 construct: gene BMP2K
# [20] = tested on: BLK
# 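Also: KINOMEscan kinase panel screen.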
SMILES,%Inh [1] [%],%Inh [2] [%],%Inh [3] [%],%Inh [4] [%],%Inh [5] [%],%Inh [6] [%],%Inh [7] [%],%Inh [8] [%],%Inh [9] [%],%Inh [10] [%],%Inh [11] [%],%Inh [12] [%],%Inh [13] [%],%Inh [14] [%],%Inh [15] [%],%Inh [16] [%],%Inh [17] [%],%Inh [18] [%],%Inh [19] [%],%Inh [20] [%]
CC1=C(C(=O)Nc2cc3cn[nH]c3cc2F)C(c2ccc(C(F)(F)F)cc2)CC(=O)N1 (stereo not shown) [GSK429286],0,0,11,11,0,20,0,29,23,19,0,7,0,24,23,1,46,0,19,42
Cc1csc(-c2nc(Nc3ccncc3)c3ccccc3n2)n1 [GW869640],4,7,14,0,0,3,15,43,12,11,18,0,11,37,41,45,1,0,0,5
CC(C)(C)c1ccc(C(=O)Nc2cn3cc(-c4cccnc4)ccc3n2)cc1,0,0,19,0,0,0,4,0,43,0,11,14,94.9,0,0,34,19,25,8,8
Cc1cccc(-c2nc(Nc3ccc4[nH]ncc4c3)c3ccccc3n2)n1 [GW857175],0,0,0,0,29,55,0,19,0,2,0,1,0,13,0,3,22,26,33,3
CN(C)CCN(C)C(=O)c1cc(-c2ccncc2)c(-c2ccc(Cl)c(O)c2)o1.Cl.Cl [SB-710397],9,0,11,45,0,0,0,29,0,0,0,0,18,0,0,9,0,8,13,12
